The results in this text go back to PubChem BioAssay.

Experiment [1] relates to Plasmodium falciparum Sir2 (PF13_0152, Sir2A). The experiment is described as follows: pfSir2 binders on small-molecule microarrays, primary screen, biochemical, small-molecule microarray, 635 nm fluorescence (AID 1098).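 Further: score merges spot fluorescence intensity with its signal-to-noise ratio.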 The conditions noted are these: small-molecule microarray binding, fluorescence 635 nm; higher = more signal.
The nature of experiment [2]: small-molecule microarray binders of probe aDKK1, primary screen, biochemical, biotinylated probe, 635/667 nm fluorescence (AID 1099).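 Further: score merges 667nm spot fluorescence with signal to noise across triplicate slides.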 The conditions noted are these: higher = more signal.
The nature of experiment [3]: small-molecule microarray binders of probe aCHRDL2, primary screen, biochemical, biotinylated probe, 635/667 nm fluorescence (AID 1100). The conditions noted are these: higher = more signal.
The nature of experiment [4]: splicing luciferase reporter signal modulators, primary screen, spliceosome inhibition project, cell-based, HEK293, splice +/- reporter (AID 1101).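 Further: HEK293 cells carrying a splicing-competent luciferase reporter gene; test concentration not given here.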 The following applies: luminescence, 24 h, higher = more signal, called active from +8 up or from −8 down. A general note: A reporter such as luciferase makes a cellular process visible.
Experiment [5] concerns the target Fibroblast growth factor 10 (Homo sapiens) (UniProt O15520). The experiment is described as follows: FGF10 binders on small-molecule microarrays, primary screen, biochemical, small-molecule microarray, 635 nm fluorescence (AID 1102). The following applies: FGF10 binding, fluorescence 635 nm, higher = more signal.
Experiment [6] has as its system glycogen synthase kinase-3 (GSK3A per assay name; protocol says GSK3B). Description: GSK3 binders on small-molecule microarrays, primary screen, biochemical, small-molecule microarray, 635 nm fluorescence, GSK3A (AID 1103). Further: the record names both GSK3A and GSK3B. The following applies: small-molecule microarray binding, fluorescence 635 nm; higher = more signal.
Experiment [7] concerns the target Epidermal growth factor receptor (Homo sapiens) (UniProt P00533). Description: EGFR binders on small-molecule microarrays, primary screen, biochemical, small-molecule microarray, 635 nm fluorescence (AID 1104).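 Further: score merges 667 nm emission intensity with spot signal to noise over triplicate slides.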 The conditions noted are these: EGFR binding, higher = more signal.
For experiment [8], the target named is Follistatin-related protein 3 (Homo sapiens) (UniProt O95633). The experiment is described as follows: FSTL3 binders on small-molecule microarrays, primary screen, biochemical, small-molecule microarray, 635 nm fluorescence (AID 1105).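 Further: score merges emission near 667 nm and signal to noise per printed spot across three slides.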 The following applies: FSTL3 binding, higher = more signal.
Chain of Follistatin-related protein 3 (Homo sapiens) (O95633 whole entry, looked up): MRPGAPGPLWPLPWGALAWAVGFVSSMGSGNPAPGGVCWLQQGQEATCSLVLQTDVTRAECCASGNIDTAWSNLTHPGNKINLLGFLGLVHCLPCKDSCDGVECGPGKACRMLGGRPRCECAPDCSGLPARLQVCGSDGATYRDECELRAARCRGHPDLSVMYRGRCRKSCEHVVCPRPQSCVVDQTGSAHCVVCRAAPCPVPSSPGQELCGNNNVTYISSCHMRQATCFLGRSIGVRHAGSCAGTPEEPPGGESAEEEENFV
Experiment [9] has as its target Dickkopf-related protein 1 (Homo sapiens) (UniProt O94907). Description: DKK1 binders on small-molecule microarrays, primary screen, biochemical, small-molecule microarray, 635 nm fluorescence scan (AID 1106).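 Further: score merges emission near 667 nm with signal to noise over three replicate slides.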 The following applies: DKK1 binding, higher = more signal.
Experiment [10] relates to Inhibin beta A chain (activin A). Description: INHBA (activin A) binders on microarrays, primary screen, biochemical, small-molecule microarray, 635 nm fluorescence scan (AID 1107).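 Further: mouse activin A protein probed at 4.33 µg/mL on printed slides; score merges bound-protein fluorescence near 667 nm with spot signal-to-noise.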 The following applies: small-molecule microarray binding, higher = more signal.
Experiment [11] deals with Human papillomavirus type 1a protein E7 (residues 44-93). The experiment is described as follows: HPV1a E7 fragment binders on microarrays, primary screen, biochemical, small-molecule microarray, residues 44-93, 635 nm fluorescence (AID 1108).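 Further: E7 fragment applied at 1 µg/mL in TBST for 1 h at 4 C; score combines spot fluorescence with its signal to noise ratio.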 The conditions noted are these: small-molecule microarray binding, fluorescence 635 nm; higher = more signal.
Experiment [12] in a line: modulators of HCV replicon luciferase signal, primary screen, HCV replication inhibitor project, Huh7 cells, luciferase reporter (AID 1109).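 Further: huh7 hepatoma cells harbouring a luciferase neomycin HCV replicon reporter; luciferase luminescence as measure of HCV replicon replication; test concentration not given here.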 The following applies: 48 h, higher = more signal.
Experiment [13] addresses Left-right determination factor 2 (Homo sapiens) (UniProt O00292). The experiment is described as follows: LEFTY2 binders on small-molecule microarrays, primary screen, biochemical, small-molecule microarray, 635 nm fluorescence scan (AID 1110). The following applies: LEFTY2 binding, higher = more signal.
Experiment [14] addresses Calmodulin-1 (Homo sapiens) (UniProt P0DP23). The experiment is described as follows: CALM1 binders on microarrays, EGTA buffer, profiling panel, biochemical, small-molecule microarray, Cy5-labelled CALM1 (AID 1111).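 Further: labelled calmodulin applied in Tris saline Tween buffer holding calcium plus EGTA and DTT.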 The following applies: Cy5-CALM1 binding fluorescence, higher = more signal.
Experiment [15] shares this target. The experiment is described as follows: calcium-bound CALM1 binders on microarrays, profiling panel, artefact control for SMM control-protein annotation, biochemical, small-molecule microarray, Cy5-labelled CALM1, plus calcium (AID 1112).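 Further: score merges spot fluorescence with signal to noise from triplicate slides.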 The following applies: Cy5-CALM1 binding fluorescence, higher = more signal.
A short description of experiment [16]: small-molecule microarray binders of probe aWnt5a, primary screen, biochemical, biotinylated probe, 635/667 nm fluorescence (AID 1113).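 Further: score merges 667 nm fluorescence intensity with signal-to-noise per printed feature.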 The conditions noted are these: higher = more signal.
The nature of experiment [17]: small-molecule microarray binders of probe aShh, primary screen, biochemical, biotinylated probe, 635/667 nm fluorescence (AID 1114).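 Further: probe is biotin-labelled aShh protein from a stem cell growth factor screen; measures binding of labelled protein to compounds printed on the slide; score merges feature fluorescence at 667 nm with signal-to-noise.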 The following applies: higher = more signal.
The nature of experiment [18]: small-molecule microarray binders of probe aNog, primary screen, biochemical, biotinylated probe, 635/667 nm fluorescence (AID 1115).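 Further: probe is biotinylated aNog protein used at 0.15 µg/mL for 1 h at 4 C; z-score combines 667 nm fluorescence of each spot with its signal to noise.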 The following applies: higher = more signal.
Experiment [19] concerns the target Torsin-1A-interacting protein 1 (Homo sapiens) (UniProt Q5JTV8). The experiment is described as follows: LAP1 binders from COS7 cell lysate, primary screen, small-molecule microarray, 635/667 nm fluorescence (AID 1116). The conditions noted are these: COS7-hLAP1 lysate binding, 635 nm fluorescence, higher = more signal.
For experiment [20], the target named is Alpha-bungarotoxin (Bungarus multicinctus) (UniProt P60615). Description: alpha-bungarotoxin binders on microarray, profiling panel, artefact control for SMM control protein annotation, biochemical, small-molecule microarray, Alexa647 label, 635/667 nm fluorescence (AID 1117). The following applies: alpha-BTX-A647 binding fluorescence, higher = more signal.
Chain of Alpha-bungarotoxin (Bungarus multicinctus) (P60615 whole entry, looked up): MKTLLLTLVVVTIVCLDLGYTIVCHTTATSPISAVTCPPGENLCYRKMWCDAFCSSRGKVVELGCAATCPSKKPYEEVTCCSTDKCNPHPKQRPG

Active and inactive are the calls of the source.

Chain of Epidermal growth factor receptor (Homo sapiens) (P00533 whole entry, looked up): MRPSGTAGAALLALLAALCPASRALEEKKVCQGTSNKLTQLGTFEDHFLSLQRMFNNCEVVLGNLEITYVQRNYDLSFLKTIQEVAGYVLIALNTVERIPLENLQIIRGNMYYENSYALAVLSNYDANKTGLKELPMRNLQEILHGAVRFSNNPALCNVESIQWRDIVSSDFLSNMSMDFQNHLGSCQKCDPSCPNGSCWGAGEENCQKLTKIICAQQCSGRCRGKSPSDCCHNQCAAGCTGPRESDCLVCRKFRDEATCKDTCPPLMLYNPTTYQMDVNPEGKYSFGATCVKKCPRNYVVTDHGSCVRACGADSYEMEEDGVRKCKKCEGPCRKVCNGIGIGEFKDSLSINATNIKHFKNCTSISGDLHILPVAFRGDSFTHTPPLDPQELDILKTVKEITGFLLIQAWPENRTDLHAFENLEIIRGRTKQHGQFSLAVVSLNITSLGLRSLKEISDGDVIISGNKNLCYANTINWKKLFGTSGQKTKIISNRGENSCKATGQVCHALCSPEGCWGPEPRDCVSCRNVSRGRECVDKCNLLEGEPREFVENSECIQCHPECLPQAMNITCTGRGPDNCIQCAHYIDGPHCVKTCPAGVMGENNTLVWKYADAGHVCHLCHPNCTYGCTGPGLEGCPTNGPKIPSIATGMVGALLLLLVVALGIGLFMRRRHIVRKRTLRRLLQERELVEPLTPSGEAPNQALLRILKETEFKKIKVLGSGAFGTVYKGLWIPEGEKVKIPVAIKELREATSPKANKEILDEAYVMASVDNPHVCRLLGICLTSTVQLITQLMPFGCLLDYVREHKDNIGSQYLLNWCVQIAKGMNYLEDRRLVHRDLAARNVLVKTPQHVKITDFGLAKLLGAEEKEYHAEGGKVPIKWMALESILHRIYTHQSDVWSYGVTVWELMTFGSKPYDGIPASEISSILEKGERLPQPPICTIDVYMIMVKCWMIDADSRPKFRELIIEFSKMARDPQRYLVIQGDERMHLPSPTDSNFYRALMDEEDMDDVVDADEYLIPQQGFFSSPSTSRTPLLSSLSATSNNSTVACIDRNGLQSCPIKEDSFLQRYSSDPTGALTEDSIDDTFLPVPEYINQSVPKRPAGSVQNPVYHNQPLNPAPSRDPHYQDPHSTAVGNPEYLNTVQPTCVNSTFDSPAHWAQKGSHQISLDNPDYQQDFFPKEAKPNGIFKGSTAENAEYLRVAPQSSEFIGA
Chain of Dickkopf-related protein 1 (Homo sapiens) (O94907 whole entry, looked up): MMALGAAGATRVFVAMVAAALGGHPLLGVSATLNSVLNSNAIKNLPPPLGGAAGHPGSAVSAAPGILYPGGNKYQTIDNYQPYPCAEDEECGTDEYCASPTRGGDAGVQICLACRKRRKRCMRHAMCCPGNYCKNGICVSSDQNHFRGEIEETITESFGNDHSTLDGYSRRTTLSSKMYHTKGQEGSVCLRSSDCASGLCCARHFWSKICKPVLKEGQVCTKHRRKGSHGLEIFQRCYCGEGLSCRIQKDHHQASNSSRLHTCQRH
Chain of Torsin-1A-interacting protein 1 (Homo sapiens) (Q5JTV8 whole entry, looked up): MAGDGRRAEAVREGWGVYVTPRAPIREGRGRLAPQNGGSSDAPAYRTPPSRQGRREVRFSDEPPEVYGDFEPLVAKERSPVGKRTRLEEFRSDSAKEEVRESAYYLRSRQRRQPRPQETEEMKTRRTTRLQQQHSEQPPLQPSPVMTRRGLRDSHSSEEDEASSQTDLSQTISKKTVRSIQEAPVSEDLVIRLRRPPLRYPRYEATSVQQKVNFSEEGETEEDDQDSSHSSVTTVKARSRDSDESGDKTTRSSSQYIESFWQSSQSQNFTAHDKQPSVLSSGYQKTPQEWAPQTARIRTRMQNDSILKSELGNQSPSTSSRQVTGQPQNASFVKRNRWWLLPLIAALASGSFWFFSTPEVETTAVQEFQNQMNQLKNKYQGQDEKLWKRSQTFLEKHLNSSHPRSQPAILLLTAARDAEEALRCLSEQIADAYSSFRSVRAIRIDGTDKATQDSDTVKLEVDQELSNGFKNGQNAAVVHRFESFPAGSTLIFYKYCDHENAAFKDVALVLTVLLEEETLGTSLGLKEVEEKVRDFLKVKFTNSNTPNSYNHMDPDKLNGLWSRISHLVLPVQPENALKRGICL
Chain of Left-right determination factor 2 (Homo sapiens) (O00292 whole entry, looked up): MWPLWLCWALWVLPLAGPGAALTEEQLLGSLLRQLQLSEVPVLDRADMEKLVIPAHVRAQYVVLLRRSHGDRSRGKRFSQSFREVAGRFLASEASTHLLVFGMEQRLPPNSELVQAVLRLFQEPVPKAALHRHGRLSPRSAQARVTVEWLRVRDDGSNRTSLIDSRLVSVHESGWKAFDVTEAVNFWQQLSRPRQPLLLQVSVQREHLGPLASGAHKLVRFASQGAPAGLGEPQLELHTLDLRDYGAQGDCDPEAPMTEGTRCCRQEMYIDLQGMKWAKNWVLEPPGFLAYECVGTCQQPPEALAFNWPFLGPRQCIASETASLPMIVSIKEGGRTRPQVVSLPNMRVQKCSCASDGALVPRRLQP
Chain of Fibroblast growth factor 10 (Homo sapiens) (O15520 whole entry, looked up): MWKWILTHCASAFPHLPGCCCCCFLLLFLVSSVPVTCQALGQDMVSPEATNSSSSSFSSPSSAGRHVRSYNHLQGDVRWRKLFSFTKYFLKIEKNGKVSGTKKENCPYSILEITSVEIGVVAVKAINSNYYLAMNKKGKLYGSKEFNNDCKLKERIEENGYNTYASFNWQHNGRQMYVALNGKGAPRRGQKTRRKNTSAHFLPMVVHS

Take `O=C1OCCC/C=C\[C@H]2OC34C=CCN(Cc5ccccc5)C(=O)[C@H]3N(CCO)C(=O)[C@@H]4C12` (stereo not given in full): the composite z-score in experiment [1] is 1.76; in experiment [2] it was -0.214; in experiment [3], 0.222; in experiment [5], 0.049; in experiment [6], 0.124; in experiment [7], -0.71. The composite z-score in [8] is -0.579; in [9] it was -0.461; in [10], 0.765; in [11], -0.574; in experiment [13], 0.518; in experiment [14], -0.251. Besides, the composite z-score is 0.774 in experiment [15]; -0.169 in experiment [16]; -0.0709 in experiment [17]; -0.33 in experiment [18]; -0.447 in experiment [19]; -1.06 in experiment [20]. Also, the z-score was -1.25 (inactive) in experiment [4] and 0.0684 in experiment [12].
Turning to `COC(=O)c1ccc(OC)c(/C=C\CC(OC(=O)c2ccncc2)c2ccccc2)c1` (stereo not given), the composite z-score is -0.475 in experiment [1]; -0.367 in [2]; -0.43 in experiment [3]; 0.377 in experiment [5]; 0.058 in experiment [6]; 1.09 in [7]. Also, the composite z-score in [8] is 0.891; in [9], 0.631; in experiment [10] it was 1.61; in experiment [11] it was -0.734; in experiment [13] it was 0.684; in experiment [14], -1.05. In addition, the composite z-score in [15] is 0.157; in experiment [16], -0.101; in [17], -0.206; in [18], -0.183; in experiment [19], 0.187; in experiment [20] it was 2.12. For the same compound, the z-score is -2.07 (inactive) in [4] and -1.91 in experiment [12].
In the case of `O=C1OCC=C[C@H]2OC34C=CCN(Cn5nnc6ccccc65)C(=O)[C@H]3N(CCO)C(=O)[C@@H]4[C@@H]12` (stereo not given in full), the composite z-score is 0.101 in experiment [1]; -0.0279 in [2]; 0.329 in experiment [3]; -1.33 in [5]; -1.02 in experiment [6]; -1.09 in experiment [7]. For the same compound, the composite z-score was -1.35 in experiment [8]; -1.71 in experiment [9]; -0.0812 in [10]; 0.316 in [11]; -1.41 in experiment [13]; -0.157 in experiment [14]. For the same compound, the composite z-score in experiment [15] was 0.62; in experiment [16], -0.148; in [17], -0.0192; in [18] it was 0.0963; in experiment [19] it was -0.0193; in experiment [20], -2.05. Further, the z-score in experiment [4] is 1.15 (inactive); in experiment [12], -0.105.
Regarding `CN(C)CCCCNC(=O)[C@H]1C[C@H]2C(=O)N[C@@H](CCCCN(C)C)C(=O)N2[C@H]1c1ccc(O)cc1`, the composite z-score in experiment [1] was 1.12; in [2], -0.265; in experiment [3], -0.508; in experiment [5], 0.174; in experiment [6], -0.0777; in [7], 0.821. Also, the composite z-score in [8] was 0.592; in [9], 1.16; in experiment [10], -0.0636; in experiment [11], -1.01; in experiment [13] it was 0.435; in [14], -0.362. For the same compound, the composite z-score was -0.873 in [15]; -0.128 in [16]; -0.229 in experiment [17]; -0.0446 in experiment [18]; -0.178 in experiment [19]; 0.457 in experiment [20]. Besides, the z-score was -1.73 (inactive) in experiment [4] and 0.448 in [12].
For the compound `CC(C)C[C@H]1NC(=O)CNC(=O)[C@@]23C(=O)N[C@@H](Cc4ccccc4)C2[C@H](C)[C@@]2(C)O[C@H]2C3/C=C/C/C=C\CNC1=O` (stereo not given in full), the composite z-score in experiment [1] was 0.288; in experiment [2], -0.129; in experiment [3], -0.671; in experiment [5], 0.749; in experiment [6], 0.407; in [7], 0.181. Further, the composite z-score in [8] is 0.811; in [9] it was 0.267; in experiment [10], 1.48; in experiment [11], 0.0774; in experiment [13], 0.715; in experiment [14] it was -0.322. Further, the composite z-score in experiment [15] was -0.833; in experiment [16], -0.169; in experiment [17] it was -0.221; in experiment [18] it was -0.0315; in experiment [19] it was -0.0248; in experiment [20] it was -0.188. The z-score in experiment [4] is 0.187 (inactive); in experiment [12], 0.238.
Consider `C=CCNC(=O)[C@H]1[C@@H]2C(=O)O[C@@H](c3ccccc3)[C@@H](c3ccccc3)N2[C@@H](c2ccc(O)cc2)[C@]12C(=O)Nc1ccccc12`, for which the composite z-score in experiment [1] was 0.524; in experiment [2], 0.46; in [3], 0.501; in experiment [5] it was 0.28; in experiment [6], -0.471; in [7] it was -0.705. In addition, the composite z-score was -0.693 in [8]; -0.101 in [9]; 0.169 in [10]; 0.864 in [11]; -0.588 in experiment [13]; 0.51 in experiment [14]. For the same compound, the composite z-score is 0.0876 in experiment [15]; -0.148 in experiment [16]; -0.0769 in [17]; -0.0089 in [18]; 1.33 in experiment [19]; 0.269 in experiment [20]. In addition, the z-score was -0.592 (inactive) in experiment [4] and -0.462 in [12].
Take `CC(C)N1CC=CC23O[C@@H]4/C=C\CCCOC(=O)C4[C@H]2C(=O)N(C(C)CO)[C@@H]3C1=O` (stereo not given in full): the composite z-score in [1] is 0.748; in [2], -0.4; in experiment [3], 0.44; in experiment [5] it was -0.663; in [6], -1.02; in experiment [7], -0.962. Moreover, the composite z-score was -0.849 in [8]; -1.35 in experiment [9]; 0.493 in experiment [10]; -0.7 in [11]; -0.794 in experiment [13]; -0.814 in experiment [14]. In addition, the composite z-score is -0.242 in experiment [15]; -0.308 in experiment [16]; -0.167 in experiment [17]; -0.356 in experiment [18]; -0.401 in experiment [19]; -0.393 in experiment [20]. The z-score is -1.09 (inactive) in experiment [4] and 0.314 in experiment [12].
For the compound `C=CCN1C(=O)[C@]2(O[C@H](CCO)[C@@H]([Si](C)(C)c3ccc(OC)cc3)[C@@H]2C)c2cc(N3C(=O)c4ccccc4Oc4ccccc43)ccc21`, the composite z-score was 1.16 in [1]; -0.252 in experiment [2]; 0.117 in experiment [3]; 0.402 in [5]; 0.209 in experiment [6]; 0.0038 in [7]. In addition, the composite z-score turned out to be 0.255 in [8]; 0.107 in [9]; 0.206 in experiment [10]; 1.3 in experiment [11]; 0.28 in [13]; 1.2 in experiment [14]. In addition, the composite z-score in experiment [15] is 0.323; in [16], -0.0203; in experiment [17], -0.0709; in [18], -0.158; in [19], -0.0465; in experiment [20], 0.378. The z-score was -1.38 (inactive) in experiment [4] and -5.05 in experiment [12].
